# According to PubChem BioAssay (NCI):
# About 83,000 compounds went through this panel and 20% of them were active in at least one assay; those are over-represented in the sample as a whole.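 A percent growth of 40 corresponds to 60% growth inhibition; 0 means no net growth; -100 means all cells died. Active threshold: below 10.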 A number with no mark means an inactive call. The source made the active and inactive calls.
# Test system: HOP-62 NSCLC
# Test: NCI-60 one-dose screen, 48 h (100 = growth as untreated, 0 = no growth, -100 = all killed)
# Settings: 10 µM unless noted
row,Compound,growth
1,COc1ccc(N=C2CSc3nnc(-c4cc(F)c(Cl)cc4Cl)n3N2)cc1,-33.7% (active)
2,Nc1c(C(=O)Nc2cccc(Cl)c2)sc2nc3c(cc12)C(=O)CCC3,47%
3,COc1ccc(CNc2c3ccccc3nc3ccc(OC)cc23)cc1,34.1%
4,CCOC(=O)c1cc(C(=O)OCC)c(C)nc1C,102%
5,NC(=O)N/N=C\c1ccc([N+](=O)[O-])o1,96.7%
6,Cc1ccc(NC(=O)c2sc3nc4c(cc3c2N)C(=O)CCC4)cc1Cl,110%
7,COc1ccc(-n2c(COc3ccc(F)cc3)n[nH]c2=S)cc1,105%
8,COc1ccccc1-[n+]1cc(-c2ccc(-c3ccccc3)cc2)n2c1CCCCC2,12.6%
9,Nc1cc(C(=O)O)cc(C(=O)O)c1,98.1%
10,CN(C)c1nc(-c2cccs2)n2nc(-c3ccco3)cc2n1,106%
11,O=C(Nc1cccc(-n2ccc3c(NC(=O)c4ccccc4)nccc32)c1)c1ccc(N2CCOCC2)c(C(F)(F)F)c1,7.08% (active)
12,CNC(=O)c1c(NC(=O)c2ccc(C(C)C)cc2)sc2c1CCC(=O)C2,12%
13,CC(CN1CCN(CC(C)Nc2ccnc3cc(Cl)ccc23)CC1)Nc1ccnc2cc(Cl)ccc12 (centres undefined),-18.4% (active)
14,Cc1c2c(cc3c1[nH]c1ccccc13)C=NCC2,96%
15,CC(C)c1ccc2c(c1)CCC1C2CCCC1(C)NCc1ccccc1 (centres undefined),91%
16,CC1(C)OC2OC3C(CN)OC(c4ccccc4)OC3C2O1 (centres undefined),93.9%
17,O=C1Nc2ccc(Br)cc2/C1=N/c1nc(-c2ccccc2)cs1,53.8%
18,CS(=O)(=O)c1ccc(C(=O)N/N=C/c2ccccc2Cl)cc1,87.3%
19,Cc1ccc(Nc2cccc3ccccc23)cc1,91.9%
20,CCCCc1nc(Cl)c(C2CC(c3ccc(S(N)(=O)=O)cc3)=NN2c2ccc(C#N)cc2)[nH]1 (centres undefined),90.5%

row,Compound,growth
1,O/N=C1\c2ccccc2-c2ccc(Br)cc21,113%
2,CCN(CC)CCCC(C)Nc1c(-c2ccccc2)cnc2cc(Cl)ccc12 (centres undefined),101%
3,OC(COCc1ccccc1)COCc1ccccc1,106%
4,O=C(CC(=O)c1cccc(Cl)c1)c1cccc(Cl)c1,22.1%
5,O=C1CCCN1C1CCN2CCCc3cccc1c32 (centres undefined),97%
6,CC(C)(C)[Si](C)(C)OC1[C@@H](CNC(N)=O)O[C@@H](n2cnc3c(NC(=O)Nc4ccccc4)ncnc32)[C@H]1O[Si](C)(C)C(C)(C)C (some centres undefined),78.1%
7,NC(CCC(=O)NC(CS)C(=O)NCC(=O)O)C(=O)O (centres undefined),103%
8,C/C(=N\NC(=O)CSc1nc2ccccc2c(=O)n1CCc1ccc(S(N)(=O)=O)cc1)c1ccc(Br)cc1,77.4%
9,CC(C)CCSc1nc(Nc2ccccc2)c(C#N)c(-c2ccc(F)cc2)n1,56.5%
10,CCOC(=O)C1OC2(CCCC2)OC1C(=O)OCC (centres undefined),103%
11,CS(=O)(=O)c1ccc(C(=O)N/N=C/c2ccccc2O)cc1,28.3%
12,O=C(NCCN1CCCC1)n1cc(-c2ccncc2)c(-c2cc(O)cc(Cl)c2)n1,92.3%
13,C[C@@H]1N=C(c2ccc3ccccc3c2)Nc2nc3ccccn3c2C1=O,36.7%
14,CNCCCn1c2c(c3ccc(Cl)cc3c1=O)C(=O)c1cc(OC)cnc1-2,17.6%
15,CC(=O)Oc1ccccc1C(=O)Nc1ncc([N+](=O)[O-])s1,67.1%
16,O=C1/C(=C/c2ccccc2)SC(=Nc2ccccc2)N1Nc1ccccc1,39.4%
17,Oc1c(C(Nc2cccc3ccccc23)c2ccccc2)ccc2cccnc12 (centres undefined),52.2%
18,COc1ccc(CC2c3cc(OC)c(OC)cc3CC[N+]2(C)CCC(=O)OCCCCCOC(=O)CC[N+]2(C)CCc3cc(OC)c(OC)cc3C2Cc2ccc(OC)c(OC)c2)cc1OC (centres undefined),100%
19,CCn1c(Cc2ccccc2Nc2c(Cl)cccc2Cl)nnc1SCC(=O)Nc1ccccc1C(F)(F)F,98.1%
